What was measured:
Assay in all cases: log2 ratio of Biotin-Ahx-Ub-VS probe labelling (fragment/DMSO); higher = less target engagement (more negative = stronger competition), active = hit call of the paper (q ≤ 0.05, log2 ratio ≤ -1)
Details in all cases: compound concentration: 200 uM; treatment time: 3 h
[1] = target: USP34 (UniProt Q70CQ2)
Procedure, shortened: (§1)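 HEK293T lysate, 495 µg per sample in Tris/CHAPS/IGEPAL buffer with protease inhibitors, was treated in triplicate with fragment at 200 µM or vehicle for 3 h and then with Biotin-Ahx-Ub-VS at 0.5 µM final for 1 h. Labelled DUBs were NeutrAvidin-enriched, digested with LysC and trypsin, and run by diaPASEF LC-MS/MS. Spectronaut label-free quantities were global-median-normalised, and values are average log2 fragment/vehicle ratios by unpaired t-test on proteins with ≥2 unique peptides.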

[2] = target: T1, USP36 (UniProt Q9P275)
T1 sequence (whole entry): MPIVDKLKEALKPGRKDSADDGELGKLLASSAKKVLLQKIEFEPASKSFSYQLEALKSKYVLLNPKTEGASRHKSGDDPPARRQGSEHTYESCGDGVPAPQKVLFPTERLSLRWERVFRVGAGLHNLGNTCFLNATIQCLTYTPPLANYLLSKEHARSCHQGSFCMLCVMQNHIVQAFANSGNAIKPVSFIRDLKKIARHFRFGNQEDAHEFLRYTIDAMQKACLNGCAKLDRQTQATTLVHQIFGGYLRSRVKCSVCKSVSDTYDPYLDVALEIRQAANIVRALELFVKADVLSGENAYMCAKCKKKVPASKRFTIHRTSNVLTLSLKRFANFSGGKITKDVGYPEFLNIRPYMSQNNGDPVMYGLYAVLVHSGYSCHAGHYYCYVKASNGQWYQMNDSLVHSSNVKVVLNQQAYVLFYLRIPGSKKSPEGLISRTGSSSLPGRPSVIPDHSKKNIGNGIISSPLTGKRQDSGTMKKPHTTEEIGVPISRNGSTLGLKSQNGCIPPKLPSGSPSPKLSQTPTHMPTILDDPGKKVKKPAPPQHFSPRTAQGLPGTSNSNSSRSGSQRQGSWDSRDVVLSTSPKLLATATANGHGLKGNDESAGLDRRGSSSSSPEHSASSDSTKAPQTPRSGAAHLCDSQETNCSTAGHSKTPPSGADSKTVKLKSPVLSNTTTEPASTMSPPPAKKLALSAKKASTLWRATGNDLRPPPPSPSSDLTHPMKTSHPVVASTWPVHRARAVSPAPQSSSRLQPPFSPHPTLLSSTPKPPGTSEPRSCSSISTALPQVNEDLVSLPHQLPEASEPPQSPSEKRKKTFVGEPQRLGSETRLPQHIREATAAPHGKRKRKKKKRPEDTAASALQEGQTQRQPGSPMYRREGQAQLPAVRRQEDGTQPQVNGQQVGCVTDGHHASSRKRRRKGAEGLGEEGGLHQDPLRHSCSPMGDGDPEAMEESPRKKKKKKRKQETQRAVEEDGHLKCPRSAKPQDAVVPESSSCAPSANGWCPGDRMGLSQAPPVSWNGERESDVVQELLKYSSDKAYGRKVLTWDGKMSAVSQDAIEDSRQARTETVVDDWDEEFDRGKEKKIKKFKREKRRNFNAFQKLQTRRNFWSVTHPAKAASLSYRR
Procedure, shortened: as §1

[3] = target: T2, USP38 (UniProt Q8NB14)
T2 sequence (whole entry): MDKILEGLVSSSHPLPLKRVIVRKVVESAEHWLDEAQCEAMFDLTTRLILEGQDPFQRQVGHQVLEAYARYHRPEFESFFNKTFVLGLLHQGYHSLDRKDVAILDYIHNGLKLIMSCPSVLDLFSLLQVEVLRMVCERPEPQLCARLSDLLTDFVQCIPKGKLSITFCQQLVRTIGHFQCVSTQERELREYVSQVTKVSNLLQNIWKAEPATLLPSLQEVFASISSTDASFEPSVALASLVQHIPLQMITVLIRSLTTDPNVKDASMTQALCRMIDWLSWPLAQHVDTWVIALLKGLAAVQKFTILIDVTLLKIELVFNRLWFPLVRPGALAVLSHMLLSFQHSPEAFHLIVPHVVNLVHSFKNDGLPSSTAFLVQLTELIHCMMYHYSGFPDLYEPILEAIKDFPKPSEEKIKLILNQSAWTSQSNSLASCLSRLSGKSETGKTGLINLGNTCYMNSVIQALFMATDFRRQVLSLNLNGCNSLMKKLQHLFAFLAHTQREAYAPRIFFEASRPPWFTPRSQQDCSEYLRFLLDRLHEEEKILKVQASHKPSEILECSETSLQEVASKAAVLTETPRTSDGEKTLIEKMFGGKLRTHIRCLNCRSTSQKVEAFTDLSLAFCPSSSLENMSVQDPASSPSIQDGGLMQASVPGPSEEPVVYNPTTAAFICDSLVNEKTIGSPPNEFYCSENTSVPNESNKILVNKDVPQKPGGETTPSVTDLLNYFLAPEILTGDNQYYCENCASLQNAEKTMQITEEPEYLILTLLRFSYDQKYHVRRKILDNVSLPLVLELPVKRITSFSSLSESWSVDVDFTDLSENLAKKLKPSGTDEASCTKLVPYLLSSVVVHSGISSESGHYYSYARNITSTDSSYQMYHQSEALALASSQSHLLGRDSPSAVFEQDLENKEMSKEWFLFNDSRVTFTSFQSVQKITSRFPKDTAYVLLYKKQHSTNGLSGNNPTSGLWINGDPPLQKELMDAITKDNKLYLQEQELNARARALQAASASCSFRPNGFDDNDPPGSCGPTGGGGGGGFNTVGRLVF
Procedure, shortened: as §1

[4] = target: T3, USP39 (UniProt Q53GS9)
T3 sequence (whole entry): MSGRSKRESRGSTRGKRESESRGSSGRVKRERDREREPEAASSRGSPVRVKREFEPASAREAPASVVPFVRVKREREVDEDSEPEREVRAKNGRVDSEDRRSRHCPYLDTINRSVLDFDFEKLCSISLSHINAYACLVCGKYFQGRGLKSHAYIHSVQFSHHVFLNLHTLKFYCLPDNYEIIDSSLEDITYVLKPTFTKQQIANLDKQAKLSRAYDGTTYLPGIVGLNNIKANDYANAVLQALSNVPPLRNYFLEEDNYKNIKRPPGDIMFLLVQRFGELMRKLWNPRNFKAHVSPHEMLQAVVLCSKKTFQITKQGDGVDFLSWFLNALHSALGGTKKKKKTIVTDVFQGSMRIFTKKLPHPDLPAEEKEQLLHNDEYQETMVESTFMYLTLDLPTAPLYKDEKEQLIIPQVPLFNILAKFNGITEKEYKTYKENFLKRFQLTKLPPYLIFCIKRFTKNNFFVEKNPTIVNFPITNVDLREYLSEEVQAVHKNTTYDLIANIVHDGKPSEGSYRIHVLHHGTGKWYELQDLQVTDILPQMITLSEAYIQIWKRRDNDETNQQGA
Procedure, shortened: as §1

[5] = target: T4, USP4 (UniProt Q13107)
T4 sequence (whole entry): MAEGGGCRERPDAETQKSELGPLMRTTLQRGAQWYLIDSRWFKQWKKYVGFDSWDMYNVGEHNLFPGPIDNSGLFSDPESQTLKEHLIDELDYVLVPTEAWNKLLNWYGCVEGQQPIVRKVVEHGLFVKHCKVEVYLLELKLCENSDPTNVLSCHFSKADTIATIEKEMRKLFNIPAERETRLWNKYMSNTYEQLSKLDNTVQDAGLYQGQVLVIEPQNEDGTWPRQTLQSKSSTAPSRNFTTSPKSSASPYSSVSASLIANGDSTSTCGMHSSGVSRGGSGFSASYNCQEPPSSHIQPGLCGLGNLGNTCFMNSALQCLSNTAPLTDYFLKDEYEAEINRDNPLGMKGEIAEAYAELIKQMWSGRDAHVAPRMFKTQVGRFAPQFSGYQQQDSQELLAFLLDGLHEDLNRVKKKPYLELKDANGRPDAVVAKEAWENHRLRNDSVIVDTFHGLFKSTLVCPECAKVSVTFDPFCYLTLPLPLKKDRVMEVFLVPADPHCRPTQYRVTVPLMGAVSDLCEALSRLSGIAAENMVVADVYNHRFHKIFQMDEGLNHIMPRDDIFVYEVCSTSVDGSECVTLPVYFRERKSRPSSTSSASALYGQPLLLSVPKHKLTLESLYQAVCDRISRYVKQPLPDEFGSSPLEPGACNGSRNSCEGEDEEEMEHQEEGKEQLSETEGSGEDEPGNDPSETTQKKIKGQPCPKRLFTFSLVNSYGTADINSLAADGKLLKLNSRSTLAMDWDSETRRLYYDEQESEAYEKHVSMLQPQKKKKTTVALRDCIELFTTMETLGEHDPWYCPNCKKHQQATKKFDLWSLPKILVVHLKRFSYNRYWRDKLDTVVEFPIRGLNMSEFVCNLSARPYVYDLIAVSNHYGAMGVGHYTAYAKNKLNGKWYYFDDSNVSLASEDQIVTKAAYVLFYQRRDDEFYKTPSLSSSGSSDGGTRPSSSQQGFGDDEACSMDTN
Procedure, shortened: as §1

Measured: log2 ratio of Biotin-Ahx-Ub-VS probe labelling

Chain of USP34 (Q70CQ2 whole entry, the tested form may be a part): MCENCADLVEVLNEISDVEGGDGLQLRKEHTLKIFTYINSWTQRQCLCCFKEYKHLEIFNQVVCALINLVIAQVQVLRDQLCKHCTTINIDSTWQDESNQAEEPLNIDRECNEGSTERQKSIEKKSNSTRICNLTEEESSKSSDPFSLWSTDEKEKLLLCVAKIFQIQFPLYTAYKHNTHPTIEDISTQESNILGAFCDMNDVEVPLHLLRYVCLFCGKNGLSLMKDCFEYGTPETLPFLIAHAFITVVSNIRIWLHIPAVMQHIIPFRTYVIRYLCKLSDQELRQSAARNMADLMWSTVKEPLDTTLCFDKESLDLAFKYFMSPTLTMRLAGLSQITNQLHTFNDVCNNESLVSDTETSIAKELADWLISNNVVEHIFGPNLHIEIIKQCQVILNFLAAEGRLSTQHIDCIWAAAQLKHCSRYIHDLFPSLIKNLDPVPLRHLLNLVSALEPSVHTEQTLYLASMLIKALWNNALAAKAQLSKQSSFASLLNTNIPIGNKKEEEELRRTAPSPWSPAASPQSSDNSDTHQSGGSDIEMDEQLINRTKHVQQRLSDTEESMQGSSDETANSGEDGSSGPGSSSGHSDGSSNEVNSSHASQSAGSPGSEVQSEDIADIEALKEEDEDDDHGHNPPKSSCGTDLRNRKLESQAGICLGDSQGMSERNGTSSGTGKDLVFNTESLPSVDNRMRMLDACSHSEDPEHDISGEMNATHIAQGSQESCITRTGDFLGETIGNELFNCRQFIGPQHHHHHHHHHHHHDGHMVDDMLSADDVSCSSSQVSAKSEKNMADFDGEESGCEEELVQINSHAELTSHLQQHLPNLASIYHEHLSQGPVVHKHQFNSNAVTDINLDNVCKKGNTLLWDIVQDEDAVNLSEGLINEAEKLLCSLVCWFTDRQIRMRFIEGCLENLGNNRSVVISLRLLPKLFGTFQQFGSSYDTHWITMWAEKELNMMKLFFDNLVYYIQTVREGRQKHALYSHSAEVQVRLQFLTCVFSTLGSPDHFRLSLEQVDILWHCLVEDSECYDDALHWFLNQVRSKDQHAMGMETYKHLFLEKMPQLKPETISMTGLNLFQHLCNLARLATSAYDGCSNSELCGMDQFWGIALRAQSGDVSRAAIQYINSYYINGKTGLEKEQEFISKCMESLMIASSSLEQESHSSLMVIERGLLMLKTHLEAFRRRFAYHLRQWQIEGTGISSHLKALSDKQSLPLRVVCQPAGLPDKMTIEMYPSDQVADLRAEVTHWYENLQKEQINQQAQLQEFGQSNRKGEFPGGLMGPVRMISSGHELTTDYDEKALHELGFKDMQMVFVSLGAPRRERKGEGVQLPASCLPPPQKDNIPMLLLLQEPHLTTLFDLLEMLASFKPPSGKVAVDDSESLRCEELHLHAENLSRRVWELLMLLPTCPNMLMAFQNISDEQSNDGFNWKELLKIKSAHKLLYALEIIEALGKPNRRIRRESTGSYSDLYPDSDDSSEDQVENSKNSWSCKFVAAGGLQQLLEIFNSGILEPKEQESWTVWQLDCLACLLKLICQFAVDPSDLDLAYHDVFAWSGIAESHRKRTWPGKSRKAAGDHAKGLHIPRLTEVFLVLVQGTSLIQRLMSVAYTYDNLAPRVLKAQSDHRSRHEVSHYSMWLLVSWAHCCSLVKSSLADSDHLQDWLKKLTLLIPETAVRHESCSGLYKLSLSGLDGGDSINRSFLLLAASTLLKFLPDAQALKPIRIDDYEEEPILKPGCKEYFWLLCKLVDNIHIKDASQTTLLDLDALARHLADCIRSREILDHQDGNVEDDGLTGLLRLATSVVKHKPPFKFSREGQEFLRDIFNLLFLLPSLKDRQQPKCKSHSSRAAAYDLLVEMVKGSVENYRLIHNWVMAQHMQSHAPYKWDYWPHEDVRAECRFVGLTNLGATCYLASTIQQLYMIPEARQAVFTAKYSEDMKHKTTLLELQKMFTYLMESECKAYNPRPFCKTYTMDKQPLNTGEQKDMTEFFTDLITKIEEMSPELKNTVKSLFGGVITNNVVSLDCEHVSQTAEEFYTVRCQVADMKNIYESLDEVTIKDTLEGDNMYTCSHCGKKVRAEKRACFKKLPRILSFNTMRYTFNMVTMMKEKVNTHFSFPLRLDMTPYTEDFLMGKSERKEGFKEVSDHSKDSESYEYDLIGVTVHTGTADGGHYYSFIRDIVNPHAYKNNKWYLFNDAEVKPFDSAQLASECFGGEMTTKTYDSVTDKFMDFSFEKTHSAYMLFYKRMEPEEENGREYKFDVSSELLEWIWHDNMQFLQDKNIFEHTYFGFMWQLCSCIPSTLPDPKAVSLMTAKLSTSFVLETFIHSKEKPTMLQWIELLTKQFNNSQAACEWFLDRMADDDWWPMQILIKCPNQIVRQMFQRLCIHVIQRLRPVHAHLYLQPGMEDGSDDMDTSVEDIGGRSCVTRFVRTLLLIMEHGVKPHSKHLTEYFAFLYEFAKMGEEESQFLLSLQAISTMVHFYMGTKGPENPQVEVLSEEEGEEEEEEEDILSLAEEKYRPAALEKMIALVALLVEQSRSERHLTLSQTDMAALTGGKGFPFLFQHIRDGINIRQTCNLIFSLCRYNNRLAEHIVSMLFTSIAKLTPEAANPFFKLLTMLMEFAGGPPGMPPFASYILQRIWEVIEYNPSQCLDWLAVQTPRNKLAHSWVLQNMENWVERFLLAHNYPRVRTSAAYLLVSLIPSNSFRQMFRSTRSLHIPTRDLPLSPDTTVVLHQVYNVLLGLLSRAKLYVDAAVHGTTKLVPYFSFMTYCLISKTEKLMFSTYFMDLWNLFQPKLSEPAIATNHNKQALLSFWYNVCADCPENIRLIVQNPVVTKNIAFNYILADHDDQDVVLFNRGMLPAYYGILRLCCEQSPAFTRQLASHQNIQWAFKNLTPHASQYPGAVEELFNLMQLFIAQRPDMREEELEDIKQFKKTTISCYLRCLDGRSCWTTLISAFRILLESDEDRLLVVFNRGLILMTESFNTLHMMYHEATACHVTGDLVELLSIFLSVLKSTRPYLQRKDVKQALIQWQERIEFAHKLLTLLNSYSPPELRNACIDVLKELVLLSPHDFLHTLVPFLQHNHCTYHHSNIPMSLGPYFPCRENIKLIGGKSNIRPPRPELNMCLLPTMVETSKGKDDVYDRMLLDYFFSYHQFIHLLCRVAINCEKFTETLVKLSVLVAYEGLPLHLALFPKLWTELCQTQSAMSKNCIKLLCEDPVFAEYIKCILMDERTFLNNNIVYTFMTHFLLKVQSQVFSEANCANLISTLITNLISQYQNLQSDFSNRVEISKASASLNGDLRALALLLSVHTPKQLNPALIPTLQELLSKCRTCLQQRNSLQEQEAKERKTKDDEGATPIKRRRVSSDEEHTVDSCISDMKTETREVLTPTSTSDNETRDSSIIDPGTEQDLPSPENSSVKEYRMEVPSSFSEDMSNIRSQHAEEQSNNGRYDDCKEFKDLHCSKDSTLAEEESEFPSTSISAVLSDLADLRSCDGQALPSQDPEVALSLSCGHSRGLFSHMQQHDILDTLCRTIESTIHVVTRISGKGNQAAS

Cc1nc(CN2CCN(C(=O)CCl)CC2)cs1
inactive: [1] 0.0453 | [2] -0.0366 | [3] -0.217 | [4] -0.381 | [5] -0.261

Reference: the supplement of paper PMC11732987, “Enantioselective OTUD7B fragment discovery through chemoproteomics screening and high-throughput optimisation” (Communications Chemistry, 2025)
